A selection: hits, their analogues and other compounds. The true share with any hit is near 6.7%.
BoNT-A LC inh2: BoNT A light chain protease inhibition; multiplex microsphere protease substrate cleavage, flow cytometry; inhibition, % at 10 µM; 360,000 compounds, 0.17% hits; also: plate controls were buffer without enzyme for full effect and enzyme alone for no effect
Anthrax LF inh2: blocks Bacillus anthracis lethal factor protease; multiplex microsphere protease cleavage assay, LF; P15917; 360,000 compounds, 0.12% hits; AID 588501; inhibition, % at 10 µM; also: plate controls were buffer without enzyme for full effect and enzyme alone for no effect
GDH-TPI counter: GDH-TPI coupled enzyme inhibition counter-screen; AID 588335; inhibition, % at 4.8 µM; GDH-TPI coupled enzyme counterscreen, NADH absorbance; 360,000 compounds, 1.2% hits; in the data active = inhibition above about 30%;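 also: 0% = DMSO wells and 100% = wells lacking the enzyme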
Autofluor counter: counter-screen for toxin protease inhibitors: compound fluorescence | compound autofluorescence counterscreen, microsphere flow cytometry; active compounds read high | fluorescence intensity (test concentration not listed) | 360,000 compounds, 3.1% hits; in the data active = fluorescence intensity above about 16000; inconclusive = no clear call, values can overlap the other calls
BoNT F protease: inhibitors of Botulinum neurotoxin F light chain protease; Multiplex microsphere protease cleavage assay, flow cytometry; 360,000 compounds, 0.22% hits; inhibition, % at 10 µM; in the data active = inhibition above about 35%, passing the limit was not always enough; inconclusive = no clear call, values can overlap the other calls; also: plate controls were buffer without enzyme for full effect and enzyme alone for no effect
Mtb FBA inh: inhibitors of M. tuberculosis fructose-bisphosphate aldolase; P9WQA3; purified M. tuberculosis FBA, fluorescence read-out; inhibition, % at 1 µM; 360,000 compounds, 2.3% hits; AID 588726; in the data active = inhibition above about 27%;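 also: 0% = vehicle and 100% = reference inhibitor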
Target sequence (P9WQA3 whole entry, looked up): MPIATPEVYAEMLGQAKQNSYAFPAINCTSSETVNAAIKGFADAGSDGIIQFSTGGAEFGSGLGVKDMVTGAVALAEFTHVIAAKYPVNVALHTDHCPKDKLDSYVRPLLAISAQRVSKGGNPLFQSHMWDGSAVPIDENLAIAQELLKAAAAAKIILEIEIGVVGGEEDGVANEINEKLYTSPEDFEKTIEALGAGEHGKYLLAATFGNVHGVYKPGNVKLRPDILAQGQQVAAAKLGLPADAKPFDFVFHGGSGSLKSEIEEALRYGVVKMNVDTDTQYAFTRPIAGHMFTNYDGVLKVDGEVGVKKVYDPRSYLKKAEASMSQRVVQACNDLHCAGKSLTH
Starred values were filed as active, the others as inactive; ? = inconclusive; . = no result given; + = active, no number. Rule as the data show it, unless noted: active = inhibition above about 30%; inconclusive = no clear call, values can overlap the other calls; inactive = below that.

SMILES | BoNT-A LC inh2 | Anthrax LF inh2 | GDH-TPI counter | Autofluor counter | BoNT F protease | Mtb FBA inh
COc1ccc(/C=N/OCc2nc3c4c(ncn3n2)Oc2ccc3ccccc3c2C4c2ccccc2)cc1 (stereo not drawn) | 1 | -1 | 0 | 23152* | 0 | -3
O=C(O)CCCN1C(=O)/C(=C/c2ccncc2)SC1=S | 0 | 1 | 38* | 4598 | -8 | -4
O=C(Nc1ccc2c(c1)OCO2)C1(S(=O)(=O)c2ccc(Cl)cc2)CC1 | -3 | -3 | 6 | 24545* | -8 | 1
Cn1c(SCCCC(=O)c2ccc(F)cc2)nnc1-c1ccncc1 | 0 | 1 | 10 | 3301 | 2 | 2
O=C(NCCN1CCOCC1)c1cc(-c2ccc(Br)cc2)on1 | -1 | -2 | 15 | 10811 | -7 | 3
COc1ccc(CNC(=O)Nc2ccc(OC)cc2)cc1 | 0 | -6 | 1 | 6026 | -9 | 0
COC(=O)COc1ccc(S(=O)(=O)NCc2cccnc2)cc1C | 6 | 1 | -6 | 17503* | 10 | -1
CCC(=O)Nc1cccc(C2=NOC3(C2)C[C@@H](C(N)=O)N(C(=O)C2(C)CC2)C3)c1 (stereo partly drawn) | 0 | 2 | 5 | 4044 | 2 | 0
CCC(=O)N(CC)c1nc(-c2ccc(OC)cc2)cs1 | -1 | -3 | -6 | 23376* | -1 | -1
O=C(COc1ccccc1)Nc1nc(-c2ccc(S(=O)(=O)N3CCOCC3)cc2)cs1 | 0 | 0 | -2 | 4490 | 3 | 6
NCCN1CCN(S(=O)(=O)c2ccc([N+](=O)[O-])cc2)C=C1c1ccc(Cl)cc1 | 0 | -6 | 7 | 5729 | -30 | 1
CC(=O)c1c(C)[nH]c(C(=O)N2CCN(c3ccc(F)cc3)CC2)c1C | -4 | -3 | 5 | 23763* | -5 | 2
Cc1nn(-c2ccc(F)cc2)c2sc(C(=O)N3CCCCCC3)cc12 | 2 | 0 | -5 | 3283 | -4 | 2
CCN(C(=O)COc1cc(OC)ccc1C(C)=O)C1CCS(=O)(=O)C1 (stereo not drawn) | 0 | 1 | 18 | 3577 | 7 | 3
CCc1ccccc1N1CCN(S(=O)(=O)c2cc(OC)ccc2OC)CC1 | ? | -6 | -3 | 23647* | -2 | -3
CCOC(=O)c1c(CN2CCN(C)CC2)oc2ccc(OC)cc12 | 2 | 0 | 13 | 16006 | 2 | 1
Cc1cccc(/C=C/c2onc(C)c2S(=O)(=O)N2CCC(C(=O)NC(C)(C)C)CC2)c1 | 0 | 4 | -2 | 5931 | -1 | 5
CC(/C=C1\SC(=S)N(NC(=O)c2cccc(O)c2)C1=O)=C\c1ccccc1 | 2 | 3 | 10 | 8968 | 5 | -4
COc1ccc(Oc2c(C)oc3cc(OC(=O)N4CCOCC4)ccc3c2=O)cc1 | -1 | -2 | 4 | 16237* | 1 | 1
CSc1nc(N(C)CCO)c2sc3nc(-c4ccco4)c4c(c3c2n1)CCC4 | ? | -2 | 16 | 22092* | -1 | 6
Cc1ccc(-c2nn(CCC#N)cc2C=C(C#N)C#N)cc1 | 0 | -5 | 33* | 7201 | -8 | -1
CCCSC1=C(C#N)C(c2ccccc2OCC)CC(=O)N1 (stereo not drawn) | -3 | -2 | 13 | 23587* | -7 | 0
C[C@@H]1CN([C@H](C)CO)C(=O)CCCn2nncc2CO[C@@H]1CN(C)S(=O)(=O)c1cccc(F)c1 | -1 | 1 | 6 | 4220 | -9 | 1
CC(=O)N1CCc2cc(S(=O)(=O)NC(Cc3ccccc3)C(=O)NCCN3CCCCC3C)ccc21 (stereo not drawn) | -1 | -4 | -10 | 5064 | -1 | -5
O=C(Cn1cc(C(F)(F)F)cc(Cl)c1=O)NCC1COc2ccccc2O1 (stereo not drawn) | -2 | -4 | -1 | ? | 7 | 0
SMILES | BoNT-A LC inh2 | Anthrax LF inh2 | GDH-TPI counter | Autofluor counter | BoNT F protease | Mtb FBA inh
Cc1ccccc1OCC(O)Cn1c(N2CCCCC2)nc2c1c(=O)[nH]c(=O)n2C (stereo not drawn) | 0 | -1 | 1 | 5898 | -3 | -2
N#C/C(=C\c1ccc(N2CCOCC2)o1)C(=O)Nc1ccc(O)cc1 | -1 | -1 | 2 | 4565 | 2 | -45
COc1ccc(OCC(=O)N/N=C2\CCCc3ccccc32)cc1 | -1 | 2 | 0 | 2470 | -19 | 0
CC(=O)N1CCN(Cc2nc3cc(NC(=O)Cn4nc(C)c5ccccc5c4=O)ccc3n2C)CC1 | 0 | -1 | 3 | 9828 | -7 | -3
Cc1ccc(C)c(NC(=O)CN(C)C(=O)c2ccccn2)c1 | 0 | 0 | 0 | 3849 | -1 | 0
N/C(=N\OC(=O)c1ccc(Br)cc1)c1cccc([N+](=O)[O-])c1 | 1 | 7 | 8 | 4187 | ? | 0
Cc1nc2c([nH]c3ccccc32)c(=O)n1N | 0 | -7 | 7 | 4468 | -5 | 5
CC(C)CN1CCN(Cc2cc3ccccc3[nH]2)CC1CCO (stereo not drawn) | 2 | -14 | 13 | 4985 | -37 | 2
CC(=O)Nc1ccc(NC(=O)C(C)N(C)CC(=O)Nc2ccccc2Br)cc1 (stereo not drawn) | 2 | -9 | 1 | 3132 | 25 | -1
Cc1ccc(C(=O)Oc2ccc(Br)cc2C(=S)N2CCOCC2)cc1 | 0 | 0 | -6 | 4972 | 2 | -2
COC(=O)c1ccc(C2Nc3ccccc3NC3=C2C(=O)CC(C)(C)C3)cc1 (stereo not drawn) | 2 | -2 | 19 | 3703 | -13 | -3
Cc1ccc(-c2cc(C(=O)N(C)CC(=O)Nc3ccccc3Br)c3ccccc3n2)o1 | 5 | -1 | 11 | ? | 6 | 120*
O=C(COC(=O)c1cccnc1)c1ccc(Cl)cc1 | 0 | 0 | -2 | 19665* | 0 | 2
Cc1ccc(-c2cc(C(=O)NCc3ccco3)c3ccccc3n2)s1 | -4 | -3 | 24 | 6837 | -103 | 113*
NS(=O)(=O)c1ccc(NC(=O)CSC2CCCCC2)cc1 | -1 | -2 | -10 | 9047 | -4 | -1
COc1ccc(C)cc1NC(=O)c1sc2nc(C)nc(N3CCOCC3)c2c1C | 0 | -1 | -9 | 6091 | 0 | 2
CN(C)CCCN(Cc1ccccc1)C(=S)Nc1ccc(OC(F)F)cc1 | -1 | 0 | 7 | 2628 | -5 | 142*
Cc1ccc2[nH]c3c(=O)n(CCCN4CCOCC4)cnc3c2c1 | 0 | 0 | 8 | 4004 | 3 | 13
COc1ccc(CCNc2oc(-c3ccccc3OC)nc2C#N)cc1 | -1 | 0 | 18 | 2802 | 3 | +
CSCC[C@H](NC(=O)OCc1ccccc1)C(=O)O | 1 | -2 | 1 | 22450* | 4 | 3
COc1cccc2cc(C(C)=O)c(=O)oc12 | -1 | 1 | -4 | 19894* | -1 | 1
Cn1c(O)c(C=NC2CCCCCC2)c(=O)[nH]c1=S | -1 | 0 | 32* | 2497 | -8 | -8
CCN(C(=O)COC(=O)c1ccc(O)cc1)c1cccc2ccccc12 | 0 | 9 | 1 | 4038 | -1 | 0
Cc1c(NC(=S)NC(=O)c2ccc(-c3ccc(Cl)cc3)o2)cccc1C(=O)O | -2 | 5 | 32* | 5043 | -3 | 1
O=C(COC(=O)c1n[nH]c2ccccc12)NC(=O)NC12CC3CC(CC(C3)C1)C2 | ? | -2 | -8 | 19573* | 2 | -2
Cc1ccc(C(=O)NCCNc2ccc(Cl)cc2[N+](=O)[O-])o1 | ? | -3 | 9 | 22948* | -4 | -5

Screening data (PubChem BioAssay)
